Laboratory results from the supplement of paper PMC4466140.

How the values were obtained:
Test in all cases: SPOT peptide array binding signal intensity (averaged, normalized) (arbitrary units (background-subtracted, floor 0; scale differs between SH3 domains)); higher = stronger binding of the SH3 domain to the peptide
[1] = biological target: AgAbp1
Method in brief: (§1)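 Binding signal refers to normalized, background-subtracted spot intensity averaged over replicates, expressed in arbitrary units that differ between domains. GST-fused SH3 domains from four yeast species were incubated at 10 μg/ml overnight at 4°C on cellulose membranes of synthetic 15-mer peptides with cysteines replaced by serines. Bound protein was detected with anti-GST antibody, an HRP anti-mouse secondary and luminol, and quantified with Genespotter.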

[2] = biological target: AgBbc1
Method in brief: as §1

[3] = biological target: AgBem1-D1
Method in brief: as §1

[4] = biological target: AgBzz1-D1
Method in brief: as §1

[5] = biological target: AgBzz1-D2
Method in brief: as §1

[6] = biological target: AgCyk3
Method in brief: as §1

[7] = biological target: AgFus1
Method in brief: as §1

[8] = biological target: AgHof1
Method in brief: as §1

[9] = biological target: AgHse1
Method in brief: as §1

[10] = biological target: AgLsb1
Method in brief: as §1

[11] = biological target: AgLsb4
Method in brief: as §1

[12] = biological target: AgMyo5
Method in brief: as §1

[13] = biological target: AgNbp2
Method in brief: as §1

[14] = biological target: AgRvs167
Method in brief: as §1

[15] = biological target: AgSho1
Method in brief: as §1

[16] = biological target: AgSla1-D1-D2
Method in brief: as §1

[17] = biological target: AgSla1-D3
Method in brief: as §1

[18] = biological target: CaAbp1-D1
Method in brief: as §1

[19] = biological target: CaAbp1-D2
Method in brief: as §1

[20] = biological target: CaBbc1
Method in brief: as §1

[21] = biological target: CaBem1-D1
Method in brief: as §1

[22] = biological target: CaBzz1-D1
Method in brief: as §1

[23] = biological target: CaBzz1-D2
Method in brief: as §1

[24] = biological target: CaCyk3
Method in brief: as §1

[25] = biological target: CaFus1
Method in brief: as §1

[26] = biological target: CaHof1
Method in brief: as §1

[27] = biological target: CaHse1
Method in brief: as §1

[28] = biological target: CaLsb1
Method in brief: as §1

[29] = biological target: CaLsb4
Method in brief: as §1

[30] = biological target: CaMyo5
Method in brief: as §1

[31] = biological target: CaNbp2
Method in brief: as §1

[32] = biological target: CaRvs167
Method in brief: as §1

[33] = biological target: CaRvs167-3
Method in brief: as §1

[34] = biological target: CaSho1
Method in brief: as §1

[35] = biological target: CaSla1-D1-D2
Method in brief: as §1

[36] = biological target: CaSla1-D3
Method in brief: as §1

[37] = biological target: ScAbp1
Method in brief: as §1

[38] = biological target: ScBbc1
Method in brief: as §1

[39] = biological target: ScBem1-D1
Method in brief: as §1

[40] = biological target: ScBzz1-D1
Method in brief: as §1

[41] = biological target: ScBzz1-D2
Method in brief: as §1

[42] = biological target: ScCyk3
Method in brief: as §1

[43] = biological target: ScFus1
Method in brief: as §1

[44] = biological target: ScHof1
Method in brief: as §1

[45] = biological target: ScHse1
Method in brief: as §1

[46] = biological target: ScLsb1
Method in brief: as §1

[47] = biological target: ScLsb2
Method in brief: as §1

[48] = biological target: ScLsb3
Method in brief: as §1

[49] = biological target: ScLsb4
Method in brief: as §1

[50] = biological target: ScMyo3
Method in brief: as §1

[51] = biological target: ScMyo5
Method in brief: as §1

[52] = biological target: ScNbp2
Method in brief: as §1

[53] = biological target: ScPex13
Method in brief: as §1

[54] = biological target: ScRvs167
Method in brief: as §1

[55] = biological target: ScSho1
Method in brief: as §1

[56] = biological target: ScSla1-D1-D2
Method in brief: as §1

[57] = biological target: ScSla1-D3
Method in brief: as §1

[58] = biological target: SpAbp1-D1
Method in brief: as §1

[59] = biological target: SpBbc1
Method in brief: as §1

[60] = biological target: SpBzz1-D1
Method in brief: as §1

[61] = biological target: SpBzz1-D2
Method in brief: as §1

[62] = biological target: SpCyk3
Method in brief: as §1

[63] = biological target: SpHof1
Method in brief: as §1

[64] = biological target: SpHof1-2
Method in brief: as §1

[65] = biological target: SpHof1-3
Method in brief: as §1

[66] = biological target: SpHse1
Method in brief: as §1

[67] = biological target: SpLsb1
Method in brief: as §1

[68] = biological target: SpLsb4
Method in brief: as §1

[69] = biological target: SpMyo1
Method in brief: as §1

[70] = biological target: SpNbp2
Method in brief: as §1

[71] = biological target: SpPex13
Method in brief: as §1

[72] = biological target: SpRvs167
Method in brief: as §1

[73] = biological target: SpSla1-D1-D2
Method in brief: as §1

[74] = biological target: SpSla1-D3
Method in brief: as §1

Binder: NMLSRPRLAKLPSIR
- SPOT peptide array binding signal intensity [1]: 124
- SPOT peptide array binding signal intensity [2]: 16.5
- SPOT peptide array binding signal intensity [3]: 394
- SPOT peptide array binding signal intensity [4]: 23
- SPOT peptide array binding signal intensity [5]: 3
- SPOT peptide array binding signal intensity [6]: ≤ 0
- SPOT peptide array binding signal intensity [7]: 458
- SPOT peptide array binding signal intensity [8]: 331
- SPOT peptide array binding signal intensity [9]: 2140
- SPOT peptide array binding signal intensity [10]: 3.25
- SPOT peptide array binding signal intensity [11]: 59
- SPOT peptide array binding signal intensity [12]: ≤ 0
- SPOT peptide array binding signal intensity [13]: 362
- SPOT peptide array binding signal intensity [14]: 4.33
- SPOT peptide array binding signal intensity [15]: 388
- SPOT peptide array binding signal intensity [16]: 27
- SPOT peptide array binding signal intensity [17]: 4.5
- SPOT peptide array binding signal intensity [18]: 822
- SPOT peptide array binding signal intensity [19]: 754
- SPOT peptide array binding signal intensity [20]: 165
- SPOT peptide array binding signal intensity [21]: 526
- SPOT peptide array binding signal intensity [22]: 184
- SPOT peptide array binding signal intensity [23]: 69.8
- SPOT peptide array binding signal intensity [24]: 46
- SPOT peptide array binding signal intensity [25]: 1210
- SPOT peptide array binding signal intensity [26]: 0.25
- SPOT peptide array binding signal intensity [27]: 183
- SPOT peptide array binding signal intensity [28]: 2
- SPOT peptide array binding signal intensity [29]: 290
- SPOT peptide array binding signal intensity [30]: 46.5
- SPOT peptide array binding signal intensity [31]: 1250
- SPOT peptide array binding signal intensity [32]: 97.2
- SPOT peptide array binding signal intensity [33]: 60.5
- SPOT peptide array binding signal intensity [34]: 1490
- SPOT peptide array binding signal intensity [35]: 663
- SPOT peptide array binding signal intensity [36]: 254
- SPOT peptide array binding signal intensity [37]: 424
- SPOT peptide array binding signal intensity [38]: 3.5
- SPOT peptide array binding signal intensity [39]: 21
- SPOT peptide array binding signal intensity [40]: 22
- SPOT peptide array binding signal intensity [41]: 29.5
- SPOT peptide array binding signal intensity [42]: 35
- SPOT peptide array binding signal intensity [43]: 826
- SPOT peptide array binding signal intensity [44]: 28
- SPOT peptide array binding signal intensity [45]: 2110
- SPOT peptide array binding signal intensity [46]: 71.5
- SPOT peptide array binding signal intensity [47]: ≤ 0
- SPOT peptide array binding signal intensity [48]: 570
- SPOT peptide array binding signal intensity [49]: 112
- SPOT peptide array binding signal intensity [50]: 13.5
- SPOT peptide array binding signal intensity [51]: ≤ 0
- SPOT peptide array binding signal intensity [52]: 370
- SPOT peptide array binding signal intensity [53]: 142
- SPOT peptide array binding signal intensity [54]: 43
- SPOT peptide array binding signal intensity [55]: 962
- SPOT peptide array binding signal intensity [56]: 389
- SPOT peptide array binding signal intensity [57]: 418
- SPOT peptide array binding signal intensity [58]: 610
- SPOT peptide array binding signal intensity [59]: 1
- SPOT peptide array binding signal intensity [60]: 333

Binder: KNRKNLPTIPIRLSG
- SPOT peptide array binding signal intensity [1]: 4080
- SPOT peptide array binding signal intensity [2]: 456
- SPOT peptide array binding signal intensity [3]: 144
- SPOT peptide array binding signal intensity [4]: 104
- SPOT peptide array binding signal intensity [5]: 35
- SPOT peptide array binding signal intensity [6]: 1
- SPOT peptide array binding signal intensity [7]: 63
- SPOT peptide array binding signal intensity [8]: 240
- SPOT peptide array binding signal intensity [9]: 206
- SPOT peptide array binding signal intensity [10]: 318
- SPOT peptide array binding signal intensity [11]: 108
- SPOT peptide array binding signal intensity [12]: ≤ 0
- SPOT peptide array binding signal intensity [13]: 1360
- SPOT peptide array binding signal intensity [14]: 5.83
- SPOT peptide array binding signal intensity [15]: 4630
- SPOT peptide array binding signal intensity [16]: 402
- SPOT peptide array binding signal intensity [17]: 7
- SPOT peptide array binding signal intensity [18]: 1420
- SPOT peptide array binding signal intensity [19]: 3510
- SPOT peptide array binding signal intensity [20]: 1560
- SPOT peptide array binding signal intensity [21]: 22
- SPOT peptide array binding signal intensity [22]: 221
- SPOT peptide array binding signal intensity [23]: 67.2
- SPOT peptide array binding signal intensity [24]: 8
- SPOT peptide array binding signal intensity [25]: 382
- SPOT peptide array binding signal intensity [26]: 0.25
- SPOT peptide array binding signal intensity [27]: 28.2
- SPOT peptide array binding signal intensity [28]: 0.5
- SPOT peptide array binding signal intensity [29]: 1340
- SPOT peptide array binding signal intensity [30]: ≤ 0
- SPOT peptide array binding signal intensity [31]: 398
- SPOT peptide array binding signal intensity [32]: 283
- SPOT peptide array binding signal intensity [33]: 23.8
- SPOT peptide array binding signal intensity [34]: 1100
- SPOT peptide array binding signal intensity [35]: 672
- SPOT peptide array binding signal intensity [36]: ≤ 0
- SPOT peptide array binding signal intensity [37]: 634
- SPOT peptide array binding signal intensity [38]: 46.8
- SPOT peptide array binding signal intensity [39]: 19
- SPOT peptide array binding signal intensity [40]: 35.5
- SPOT peptide array binding signal intensity [41]: 7
- SPOT peptide array binding signal intensity [42]: 17
- SPOT peptide array binding signal intensity [43]: 63
- SPOT peptide array binding signal intensity [44]: 3
- SPOT peptide array binding signal intensity [45]: 582
- SPOT peptide array binding signal intensity [46]: 462
- SPOT peptide array binding signal intensity [47]: 824
- SPOT peptide array binding signal intensity [48]: 2010
- SPOT peptide array binding signal intensity [49]: 80
- SPOT peptide array binding signal intensity [50]: 4.5
- SPOT peptide array binding signal intensity [51]: 1
- SPOT peptide array binding signal intensity [52]: 1180
- SPOT peptide array binding signal intensity [53]: 148
- SPOT peptide array binding signal intensity [54]: 774
- SPOT peptide array binding signal intensity [55]: 5890
- SPOT peptide array binding signal intensity [56]: 2930
- SPOT peptide array binding signal intensity [57]: 27.8
- SPOT peptide array binding signal intensity [58]: 1210
- SPOT peptide array binding signal intensity [59]: 5.5
- SPOT peptide array binding signal intensity [60]: 512
- SPOT peptide array binding signal intensity [61]: 1.5
- SPOT peptide array binding signal intensity [62]: 23.5
- SPOT peptide array binding signal intensity [63]: 1400
- SPOT peptide array binding signal intensity [64]: 2230
- SPOT peptide array binding signal intensity [65]: 1490
- SPOT peptide array binding signal intensity [66]: 166
- SPOT peptide array binding signal intensity [67]: 510
- SPOT peptide array binding signal intensity [68]: 2330
- SPOT peptide array binding signal intensity [69]: 25
- SPOT peptide array binding signal intensity [70]: 336
- SPOT peptide array binding signal intensity [71]: 9.5
- SPOT peptide array binding signal intensity [72]: 1010
- SPOT peptide array binding signal intensity [73]: 1490
- SPOT peptide array binding signal intensity [74]: 6
